Screen size: about 5,500 compounds; about 2,000 (36%) were called active. Roughly 18% stayed inconclusive and do not appear here. Cut-off read from the data, not from the text of the source: active = normalized growth mostly below about 0.91 (no sharp cut-off); inconclusive = no clear call, values can overlap the other calls; inactive = mostly above about 0.92. The list shows a part of the results.
Test: chemical genetic growth profiling, strain panel (AID 1159580);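 note: tested at 20 µM; growth read once vehicle control cultures reached saturation at 30 °C; 1 = growth at the plate median or of vehicle wells; lower values mean less growth of the strain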
Conditions: growth OD

Measured: normalized growth

CNC(=O)N(C)c1nnc(C(C)(C)C)s1
inactive: S. cerevisiae deletion strains, locus YJR075W, strain HOC1, hits give low values 1.02 | S. cerevisiae deletion strains, locus YKL009W, strain mrt4, hits give low values 1.04 | S. cerevisiae deletion strains, locus YKL068W, hits give low values 1.01 | S. cerevisiae deletion strains, locus YKL085W, strain MDH1 (second series), hits give low values 1.02 | S. cerevisiae deletion strains, locus YKL085W, strain MDH1, hits give low values 1.02 | S. cerevisiae deletion strains, locus YKL160W, strain elf1, hits give low values 0.992 | S. cerevisiae deletion strains, locus YKL190W, strain CNB1, hits give low values 1.01 | S. cerevisiae deletion strains, locus YKR001C, strain vps1, hits give low values 1.04 | S. cerevisiae deletion strains, locus YKR026C, strain gcn3, hits give low values 0.991 | S. cerevisiae deletion strains, locus YKR091W, strain srl3, hits give low values 0.974 | S. cerevisiae deletion strains, locus YLL001W, strain dnm1, hits give low values 0.988 | S. cerevisiae deletion strains, locus YLL026W, hits give low values 0.992 | S. cerevisiae deletion strains, locus YLL041C, strain sdh2, hits give low values 0.98 | S. cerevisiae deletion strains, locus YLR027C, strain aat2, hits give low values 0.973 | S. cerevisiae deletion strains, locus YLR039C, strain RIC1, hits give low values 1.07 | S. cerevisiae deletion strains, locus YLR058C, strain SHM2, hits give low values 1.01 | S. cerevisiae deletion strains, locus YLR102C, strain apc9, hits give low values 1.03 | S. cerevisiae deletion strains, locus YLR221C, strain rsa3, hits give low values 1.01 | S. cerevisiae deletion strains, locus YLR258W, strain gsy2, hits give low values 0.975 | S. cerevisiae deletion strains, locus YLR262C, strain YPT6 (second series), hits give low values 1.03 | S. cerevisiae deletion strains, locus YLR262C, strain YPT6, hits give low values 1.09 | S. cerevisiae deletion strains, locus YLR268W, strain sec22, hits give low values 1.02 | S. cerevisiae deletion strains, locus YLR320W, strain mms22, hits give low values 1.03 | S. cerevisiae deletion strains, locus YLR330W, strain CHS5, hits give low values 1.02 | S. cerevisiae deletion strains, locus YLR342W, strain FKS1 (second series), hits give low values 1.07 | S. cerevisiae deletion strains, locus YLR342W, strain FKS1, hits give low values 0.998 | S. cerevisiae deletion strains, locus YLR357W, strain rsc2, hits give low values 0.972 | S. cerevisiae deletion strains, locus YLR370C, strain arc18, hits give low values 0.983 | S. cerevisiae deletion strains, locus YLR371W, strain rom2, hits give low values 1.02 | S. cerevisiae deletion strains, locus YLR384C, strain iki3, hits give low values 1.01 | S. cerevisiae deletion strains, locus YLR418C, strain cdc73, hits give low values 1.09 | S. cerevisiae deletion strains, locus YML016C, strain PPZ1, hits give low values 1.01 | S. cerevisiae deletion strains, locus YML032C, strain rad52, hits give low values 1.01 | S. cerevisiae deletion strains, locus YML120C, strain ndi1, hits give low values 1.01 | S. cerevisiae deletion strains, locus YML124C, strain tub3, hits give low values 1.01 | S. cerevisiae deletion strains, locus YMR058W, strain fet3, hits give low values 0.977 | S. cerevisiae deletion strains, locus YMR078C, strain ctf18, hits give low values 1.02 | S. cerevisiae deletion strains, locus YMR125W, strain sto1, hits give low values 0.942 | S. cerevisiae deletion strains, locus YMR129W, hits give low values 0.998 | S. cerevisiae deletion strains, locus YMR205C, strain PFK2, hits give low values 0.969 | S. cerevisiae deletion strains, locus YMR223W, strain ubp8, hits give low values 1.02 | S. cerevisiae deletion strains, locus YMR231W, strain pep5, hits give low values 1.01 | S. cerevisiae deletion strains, locus YMR263W, strain SAP30, hits give low values 1.02 | S. cerevisiae deletion strains, locus YMR307W, strain GAS1, hits give low values 1.1 | S. cerevisiae deletion strains, locus YNL067W, strain RPL9B, hits give low values 1.02 | S. cerevisiae deletion strains, locus YNL071W, strain lat1, hits give low values 0.993 | S. cerevisiae deletion strains, locus YNL128W, strain TEP1, hits give low values 1.01 | S. cerevisiae deletion strains, locus YNL153C, strain GIM3, hits give low values 1.01 | S. cerevisiae deletion strains, locus YNL209W, strain ssb2, hits give low values 1.01 | S. cerevisiae deletion strains, locus YNL233W, strain BNI4, hits give low values 1.01 | S. cerevisiae deletion strains, locus YNL248C, strain rpa49, hits give low values 0.995 | S. cerevisiae deletion strains, locus YNL250W, strain rad50, hits give low values 1.02 | S. cerevisiae deletion strains, locus YNL271C, strain bni1, hits give low values 1.03 | S. cerevisiae deletion strains, locus YNL298W, strain CLA4, hits give low values 1.03 | S. cerevisiae deletion strains, locus YNL307C, strain MCK1, hits give low values 1.02 | S. cerevisiae deletion strains, locus YNL322C, strain KRE1 (second series), hits give low values 0.986 | S. cerevisiae deletion strains, locus YNL322C, strain KRE1, hits give low values 1.01 | S. cerevisiae deletion strains, locus YNR049C, strain mso1, hits give low values 0.974 | S. cerevisiae deletion strains, locus YNR052C, strain pop2, hits give low values 1.03 | S. cerevisiae deletion strains, locus YOL006C, strain TOP1, hits give low values 1.06 | S. cerevisiae deletion strains, locus YOL012C, strain htz1 1.29 | S. cerevisiae deletion strains, locus YOL147C, strain pex11, hits give low values 1.01 | S. cerevisiae deletion strains, locus YOR001W, strain rrp6, hits give low values 1.01 | S. cerevisiae deletion strains, locus YOR061W, strain CKA2, hits give low values 1.01 | S. cerevisiae deletion strains, locus YOR069W, strain VPS5, hits give low values 1 | S. cerevisiae deletion strains, locus YOR070C, strain gyp1, hits give low values 1 | S. cerevisiae deletion strains, locus YOR080W, strain dia2, hits give low values 0.998 | S. cerevisiae deletion strains, locus YOR083W, strain WHI5, hits give low values 0.991 | S. cerevisiae deletion strains, locus YOR106W, strain vam3, hits give low values 0.961 | S. cerevisiae deletion strains, locus YOR136W, strain idh2, hits give low values 1.01 | S. cerevisiae deletion strains, locus YOR144C, strain elg1, hits give low values 1.01 | S. cerevisiae deletion strains, locus YOR184W, strain ser1, hits give low values 1.04 | S. cerevisiae deletion strains, locus YOR265W, strain rbl2, hits give low values 0.994 | S. cerevisiae deletion strains, locus YOR270C, strain vph1, hits give low values 1.01 | S. cerevisiae deletion strains, locus YOR290C, strain snf2, hits give low values 0.959 | S. cerevisiae deletion strains, locus YOR316C, strain cot1, hits give low values 1.02 | S. cerevisiae deletion strains, locus YPL051W, strain arl3, hits give low values 1.01 | S. cerevisiae deletion strains, locus YPL055C, strain LGE1, hits give low values 1.03 | S. cerevisiae deletion strains, locus YPL078C, strain atp4, hits give low values 0.961 | S. cerevisiae deletion strains, locus YPL106C, strain sse1, hits give low values 1.02 | S. cerevisiae deletion strains, locus YPL240C, strain hsp82, hits give low values 0.994 | S. cerevisiae deletion strains, locus YPL241C, strain CIN2, hits give low values 1.02 | S. cerevisiae deletion strains, locus YPR119W, strain clb2, hits give low values 1.01 | S. cerevisiae deletion strains, locus YPR141C, strain kar3, hits give low values 1.02 | S. cerevisiae deletion strains, locus YPR163C, strain tif3, hits give low values 1.01 | S. cerevisiae deletion strains, locus YPR167C, strain met16, hits give low values 1.03 | S. cerevisiae deletion strains, strain wtn01, hits give low values 1.03 | S. cerevisiae strains, strain wild type, hits give low values 1.01

Source: PubChem BioAssay AID1159580 (chemical genetic matrix, 2015)
